# Several values for one entry are separate records, joined by “and”; a condition that tells them apart may be missing. Equal entries are not always repeated.
# Legend:
# Type in all cases: functional
# [1] = target: Solute carrier family 2, facilitated glucose transporter member 1 (Homo sapiens) (UniProt P11166); assay: ST_JUDE_LEISH: Cytotoxicity at 2uM final concentration against transgenic Leishmania Mexicana promastigotes LmGLUT1 that are glucose transport deficient and complemented with the human glucose transporter GLUT1. Activity is measured by DNA content using SYBR green in vitro
# [2] = target: Hexose transporter 1 (Plasmodium falciparum) (UniProt O97467); assay: ST_JUDE_LEISH: Cytotoxicity at 2uM final concentration against transgenic Leishmania Mexicana promastigotes LmPfHT that are glucose transport deficient and complemented with the Plasmodium falciparum hexose transporter. Activity is measured by DNA content using SYBR green in vitro
# [3] = target: Glucose transporter (Leishmania mexicana) (UniProt O61059); assay: ST_JUDE_LEISH: Cytotoxicity at 2uM final concentration against transgenic Leishmania Mexicana promastigotes LmGT2 that are glucose transport deficient and complemented with the L. Mexicana glucose transporter 2. Activity is measured by DNA content using SYBR green in vitro
# Chain of Solute carrier family 2, facilitated glucose transporter member 1 (Homo sapiens) (P11166 whole entry): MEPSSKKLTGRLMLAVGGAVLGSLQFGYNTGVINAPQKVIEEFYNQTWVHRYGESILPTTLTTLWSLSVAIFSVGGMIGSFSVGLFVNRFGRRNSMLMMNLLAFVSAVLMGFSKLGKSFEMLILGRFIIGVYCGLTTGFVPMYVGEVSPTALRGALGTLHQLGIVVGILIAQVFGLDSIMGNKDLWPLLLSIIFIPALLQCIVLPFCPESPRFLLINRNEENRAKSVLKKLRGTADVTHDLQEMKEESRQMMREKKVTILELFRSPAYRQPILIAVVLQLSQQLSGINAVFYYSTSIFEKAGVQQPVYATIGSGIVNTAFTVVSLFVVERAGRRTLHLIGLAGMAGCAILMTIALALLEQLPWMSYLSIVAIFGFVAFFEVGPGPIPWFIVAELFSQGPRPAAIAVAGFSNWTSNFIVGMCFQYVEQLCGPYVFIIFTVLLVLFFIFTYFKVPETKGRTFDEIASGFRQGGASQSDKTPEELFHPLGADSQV
SMILES,inhibition [1],inhibition [2],inhibition [3]
Cc1nc(-c2nc(NCCc3c(C)noc3C)ncc2-c2ccsc2)sc1C,1.02%,1.58%,2.5%
CCN(CC)CCN(Cc1ccc(-c2ccc(C(F)(F)F)cc2)cc1)C(=O)c1c[nH]c2ccc(Br)cc12,1.48%,1.01%,2.1%
O=C(Nc1ccc(OC2CCN(Cc3ccco3)C2)c(Cl)c1)c1ccc2ncccc2c1 (stereo unspecified),0.4%,-3.49%,0.71%
COc1ccc2ncc(Cl)c(CCN3C[C@H](CNCc4ccc5c(n4)NC(=O)CS5)[C@H](O)C3)c2n1,5.41%,2.07%,2.02%
CCCc1cn2c3c(cc(C(=O)N[C@@H](Cc4ccccc4)[C@H](O)CNC4CCCCC4)cc13)N(C)S(=O)(=O)CC2,1.94%,2.85%,1.49%
Nc1nc(Cc2ccc(Cl)cc2)nc(Cc2ccc(Cl)cc2)n1,-3.43%,-1.17%,5.85%
CCc1cn2c3c(cc(C(=O)N[C@@H](Cc4cccc(Cl)c4)[C@H](O)CNC4CCCCC4)cc13)N(C)S(=O)(=O)CC2,-0.29%,1.09%,-0.36%
Cc1nc(C)c(C2CCC(c3ccc(Cl)cc3)CC2)c(O)c1Cl (stereo unspecified),5.98%,56.3%,-0.48%
O=C(NC1CCN(Cc2ccccc2O)C1)c1ccc(-c2ccccc2)cc1 (stereo unspecified),0.98%,0.41%,1.16%
Cc1cnc(N2CCN(CC3CCN(C)CC3)CC2)nc1Oc1ccc(-n2ccnc2)cc1,4.68%,3.96%,2.78%
O=C(/C=C/c1ccc(Cl)c(Cl)c1)N1CCC(C(O)CN2CCC(c3c[nH]c4ccccc34)CC2)CC1 (stereo unspecified),2.18%,1.82%,0.09%
COc1ccc(-c2cccc(NC(=O)c3ccc(Cl)cc3)c2)cc1CNC(C)C,3.8%,2.1%,-1.5%
CN(Cc1cccc(O)c1)C1CCN(c2cc(NC(=O)c3ccc(F)cc3)ccn2)C1 (stereo unspecified),1.94%,2.9%,3.61%
O=C(Nc1ccc(OC2CCN(Cc3ccccc3)C2)c(Cl)c1)c1cccs1 (stereo unspecified),1.18%,1.06%,1.66%
CC(C)Oc1cc2c(cc1NS(=O)(=O)c1ccc(-c3ccc(Cl)cc3)cc1F)CCN(C)CC2,1.27%,0.75%,-0.15%
CC(NCC(O)Cn1c2ccccc2c2ccccc21)c1ccccc1 (stereo unspecified),0.86%,1.68%,-1.46%

SMILES,inhibition [1],inhibition [2],inhibition [3]
Clc1ccc2c(NCCCCCCCCNc3ccnc4cc(Cl)ccc34)ccnc2c1,2.99%,1.53%,1.88%
c1ccc(CCNCc2ccc(-c3ccc(CNCc4ccc5c(c4)OCO5)cc3)nc2)cc1,2.48%,-1.05%,1.81%
COc1ccc(CN(C)CCCc2ccc(NC(=O)c3cccc4c(O)c5ccccc5nc34)cc2)cc1OC,6.56%,3.71%,1.93%
Cc1cc(Nc2ccnc(-c3ccc(Cl)cc3)n2)ccn1,7.95%,8.43%,8.52%
CC1CN(c2ccc3[nH]cc(Sc4ccc(-c5cccs5)cc4)c3c2)CC(C)N1 (stereo unspecified),-0.79%,-1.78%,-1.36%
CS(=O)(=O)CCNc1cc(N2CCc3ncnc(Nc4ccc(OCc5cccc(F)c5)c(Cl)c4)c3C2)ncn1,-0.04%,0.75%,0.08%
O=C(/C=C/c1ccc(Cl)c(Cl)c1)NCCCCCN1CCC(NC(=S)Nc2ccc(Cl)cc2)CC1,9.42%,8.02%,6.39%
COc1ccc(C2CC(=O)C3=C(C2)NC(C)=C(C(=O)OC2CCCC2)C3c2cccc(O)c2)cc1 (stereo unspecified),0.09%,0.95%,-0.53%
CC(C)NCc1cccc(-c2cccc(NC(=O)c3ccc(C#N)cc3)c2)c1,-1.2%,1.04%,-1.22%
O=C(c1cccc(-c2noc(C(F)(F)F)n2)c1)N1CCN(c2ccncc2)CC1,11.1%,10.9%,10.8%
CCCCOc1ccc(-c2nc3ccccc3[nH]2)cc1,9.74%,8.64%,2.74%
COc1ccc(CCn2c(=N)c(C(=O)NCc3ccccc3)cc3c(=O)n4cccc(C)c4nc32)cc1,12.7%,13.6%,7.48%
O=C(Nc1ccc(Cn2ncc(N3CCCNCC3)c(Cl)c2=O)cc1)Nc1ccc(-c2ccccc2)cc1,-0.52% and 1.84%,0.35% and 2.4%,-4.66% and 1.38%
CN(C)CCCOc1cc(NC(=O)Nc2ccc(-c3ccncc3)c3ccccc23)ccc1I,6.91%,6.1%,7.69%
COc1cccc2c1CCN(CCN1CCC(NC(=O)c3ccc(-c4cccc(Cl)c4Cl)cc3)CC1)C2,6.67%,6.1%,5.27%
CCOc1ccc(C2CCN(CCCCNC(=O)c3ccc(NC(=O)c4ccc(Cl)cc4)cc3)CC2)c(OCC)c1,4.52%,3.34%,2.91%
